Source: PubChem BioAssay (NCATS)
Inconclusive results are not listed. Activity calls are given as the source filed them. Calls follow the shape of the dose curve; as a rule, active = well fitted curve in the direction sought with a large enough effect; inconclusive = small, poorly fitted or top-dose-only effect, or another doubt; inactive = no such curve, though single readings can be large; an effect the other way counts as inactive or inconclusive. Numbered stars: 1 amine (or outer) side, 2 acyl side, 3 side chain; on linkers, the order of the positions; unused ones are H or OH. Square brackets hold non-standard residues; d marks the D form. Peptide text beside a SMILES is read from it. * marks the point of attachment. ξ: configuration not given here. X4 = O=C(C1CC2(c3ccc(O)cc3)c3ccccc3NC2N1[*:1])[*:2]; ξW = NC(Cc1c[nH]c2ccccc12)C(=O)O; ξY = NC(Cc1ccc(O)cc1)C(=O)O; Octanoyl = CCCCCCCC(=O)*

Key:
[1] = U-118MG Cancer Cell Toxicity qHTS against the NCATS CANVASS Library (AID 1347351); also: potency is read from the fitted curve at half-maximal effect
Procedure, shortened: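 Bortezomib titration and single-dose wells served as plate controls. Test compounds, 11 points, acted on 1000 cells/well for 72 h at 37 degrees C; CellTiter-Glo luminescence quantified remaining viable cells.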

[2] = A2780 Cisplatin Sensitive Ovarian Cancer Cell Toxicity qHTS against the NCATS CANVASS Library (AID 1347353); also: nearly all actives have a fitted effect of over 60% in size; also: potency is read from the fitted curve at half-maximal effect
Procedure, shortened: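 Seventy-two-hour exposure of cisplatin-sensitive A2780 ovarian cells to an 11-concentration qHTS series; cytotoxicity is inferred from loss of ATPLite luminescence. Bortezomib titration served as positive control.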

[3] = UWB1.289-WTBRCA1 Cancer Cell Toxicity qHTS against the NCATS CANVASS Library (AID 1347354); also: potency is read from the fitted curve at half-maximal effect
Procedure, shortened: (§1)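 qHTS cytotoxicity: compounds tested in 11 concentrations on 1000 seeded cells per well over 72 h; bortezomib served as control; signal from CellTiter-Glo luminescence.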

[4] = HEK-293 Cancer Cell Toxicity qHTS against the NCATS CANVASS Library (AID 1347355); also: nearly all actives have a fitted effect of over 65% in size; also: potency is read from the fitted curve at half-maximal effect; as to outcome: series mostly up to about 46 µM
Procedure, shortened: as §1

[5] = HPAF-II 24hr Apoptosis Induction qHTS against the NCATS CANVASS Library (AID 1347356)
Procedure, shortened: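 Apoptosis induction in HPAF-II pancreatic cancer cells is measured as caspase-3/7 luminescence after a 24-hour exposure to compounds.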

[6] = test system: NAD(P)H diaphorase (Clostridium kluyveri); assay: Diaphorse counterscreen qHTS: Assay Interference Panel against the NCATS CANVASS Library (AID 1347362)
Procedure, shortened: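 Clostridium kluyveri diaphorase in PBS with 0.01% Tween-20 was preincubated 15 min at room temperature in the dark with compounds (11-point series). Resorufin fluorescence (ex 525/20, em 598/25) was read 5 min after adding resazurin/NADH.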

[7] = KB-8-5-11 Cancer Cell Toxicity qHTS against the NCATS CANVASS Library (AID 1347364); also: nearly all actives have a fitted effect of over 75% in size; also: potency is read from the fitted curve at half-maximal effect
Procedure, shortened: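 Natural products were titrated in 11 points onto KB-8-5-11 cells, 500 per well, and cytotoxicity was scored from CellTiter-Glo luminescence after 72 hr culture.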

[8] = SDT Cancer Cell Toxicity qHTS against the NCATS CANVASS Library (AID 1347365); also: nearly all actives have a fitted effect of over 60% in size; also: potency is read from the fitted curve at half-maximal effect
Procedure, shortened: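 Dispense 500 SDT cells per well; pin-transfer compounds; incubate 72 hr at 37C, 5% CO2, 95% RH; add CellTiterGlo and read luminescence.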

[9] = qHTS for ATAD5 Antagonist screened against the NCATS CANVASS Library (AID 1347370); also: nearly all actives have a fitted effect of over 65% in size; also: potency is read from the fitted curve at half-maximal effect
Procedure, shortened: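 HEK293T cells with a stably integrated ATAD5-controlled luciferase reporter were exposed to compounds (11-pt) alongside 10 uM 5-fluorouridine as ATAD5 stabilizer for 16hr at 37C. Viability was read by CellTiter-Fluor fluorescence, then ATAD5 by luminescence.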

[10] = target: Nuclear receptor subfamily 1 group I member 3 (Homo sapiens) (UniProt Q14994); assay: qHTS for Constitutive Androstane Receptor (CAR) Antagonist screened against the NCATS CANVASS Library (AID 1347372);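 also: cells stimulated with 50 nM CITCO agonist so inhibition reflects antagonism; series mostly up to about 46 µM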
Procedure, shortened: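 HepG2 cells stably carrying hCAR and a CYP2B6-2.2kb luciferase reporter were exposed to compounds plus 50 nM CITCO for 24hr at 37C. CAR activity was read by ONE-Glo luminescence, with viability measured first by CellTiter-Fluor.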

[11] = qHTS for Hypoxia signaling pathway (HIF-1) agonists against the NCATS CANVASS Library (AID 1347375)
Procedure, shortened: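 Inducers of HIF-1 signaling were detected in ME-180 cells bearing an HRE-driven beta-lactamase reporter after 17 h compound exposure. Activity came from CCF4-AM FRET emission ratio (460/530 nm) in qHTS format.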

[12] = qHTS for H2AX Agonists against the NCATS CANVASS Library (AID 1347378)
Procedure, shortened: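 CHO-K1 cells were plated overnight at 37C, then exposed to compounds (concentration series, 0.76% DMSO final) for 3 hr at 37C. Lysates received Eu-cryptate anti-pH2AX (S139) and d2 anti-H2AX antibodies; after 24 hr at room temperature, TR-FRET 665/620 nm ratio was read.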

[13] = Cytotoxicity qHTS for assessment of Hepg2 cells membrane integrity screened against the NCATS CANVASS Library (AID 1347387)
Procedure, shortened: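 Fluorescence proportional to lysed-cell number, from LDH leaking out of HepG2 cells exposed 5 hr at 37C to 0.59 nM - 46 uM compound (11-point qHTS), is measured after 10 min with CytoTox-ONE.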

[14] = Secretion counterscreen for inhibitors of the SERCaMP assay screened against the NCATS CANVASS Library (AID 1347390);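 also: light from luciferase secreted into medium read as a measure of general secretion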; also: potency is read from the fitted curve at half-maximal effect
Procedure, shortened: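 SH-SY5Y cells expressing constitutively secreted GLuc, 1000 cells/well, attached 4 h at 37C, then exposed to compounds (0.001 - 77 uM, 11-pnt series) for 20 h. Coelenterazine added; luminescence read to flag secretory-pathway interferers.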

[15] = qHTS for activators of dead-cell proteases activity screened against the NCATS CANVASS Library (AID 1347392);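 also: luminescence from protease leaking out of membrane-damaged cells cleaving impermeant substrate; rising signal means more cytotoxicity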
Procedure, shortened: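 HepG2 cells (2000/well) attached 18 h at 37C, then exposed 5 h to compounds (11-point qHTS). Dead-cell protease activity read as luminescence from cell-impermeant AAF-aminoluciferin substrate after 15 min at room temperature.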

[16] = qHTS for inhibitors of ER calcium dysfunction: SERCaMP assay screened against the NCATS CANVASS Library (AID 1347393);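 also: series mostly up to about 77 µM; lower secreted reporter signal means inhibitor of ER calcium depletion; nearly all actives have a fitted effect of over 40% in size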
Procedure, shortened: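 qHTS in SH-SY5Y reporter cells: 16 h compound pretreatment, 4 h thapsigargin, then secreted Gaussia luciferase measured by luminescence.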

[17] = Redox Reaction Profiling qHTS: Assay Interference Panel against the NCATS CANVASS Library (AID 1347401); also: potency is read from the fitted curve at half-maximal effect
Procedure, shortened: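 Resazurin (5 uM) conversion to resorufin measured with 200 uM DTT in 50 mM HEPES pH 7.3, 50 mM NaCl. Compounds tested in 11-point qHTS series. Fluorescence (ex 525/em 598 nm) read before and after 15 min dark incubation.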

[18] = DH5-alpha competent E. coli microbial cell viability qHTS against the NCATS CANVASS Library (AID 1347377); conditions: outcome: dose series up to 46.1 µM unless noted
Procedure, shortened: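 Cell viability of competent DH5-alpha E. coli is scored from ATP content by luminescence. Cells sit overnight at 37C with compound across an 11-point concentration series.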

[19] = qHTS for Activators of p53 Stress Response Pathway screened against the NCATS CANVASS Library (AID 1347388); also: potency is read from the fitted curve at half-maximal effect
Procedure, shortened: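 p53RE-bla HCT-116 cells (4000/well) were plated 5 h at 37C, exposed to compounds for 16 h at 37C over an 11-point concentration series, then loaded with CCF4 for 2 h at room temperature; 460/530 nm emission ratio read.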

[20] = qHTS assay for small molecule disruptors of mitochondrial membrane potential screened against the NCATS CANVASS Library (AID 1347389); also: nearly all actives have a fitted effect of over 60% in size; also: potency is read from the fitted curve at half-maximal effect
Procedure, shortened: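 Compounds tested in 11-point qHTS series on HepG2 cells for 1 hr; membrane-potential dye added for 30 min at 37C. Lower red-to-green ratio indicates loss of potential.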

Measured: Potency

Nuclear receptor subfamily 1 group I member 3 (Homo sapiens), sequence (Q14994 whole entry, looked up): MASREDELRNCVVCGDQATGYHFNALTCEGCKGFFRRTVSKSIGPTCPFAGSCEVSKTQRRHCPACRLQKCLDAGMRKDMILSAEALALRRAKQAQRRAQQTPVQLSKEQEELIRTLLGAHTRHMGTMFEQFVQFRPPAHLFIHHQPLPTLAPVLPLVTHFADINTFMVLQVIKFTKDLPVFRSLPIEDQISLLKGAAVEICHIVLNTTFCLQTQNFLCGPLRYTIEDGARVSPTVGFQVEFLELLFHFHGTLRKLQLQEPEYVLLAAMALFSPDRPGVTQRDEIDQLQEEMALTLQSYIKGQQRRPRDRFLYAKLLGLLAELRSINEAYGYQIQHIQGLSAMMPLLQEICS

O=C1c2c(O)cc(O)cc2O[C@@H](c2ccc(O)cc2)[C@@H]1c1c(O)cc(O)c2c(=O)cc(-c3ccc(O)c(O)c3)oc12
not listed: [18] | [19] | [20]
inactive: all other assays above

C=C1/C=C\C(CCC)=C\c2csc(n2)C(C)NC(=O)C[C@@]2(CC(=O)O)CCC(=C)[C@H](C1)S2 (stereo not given in full)
not listed: [8]
inactive: all other assays above

CO[C@@H]1C[C@@H](C[C@H]2CC[C@H](C)[C@H]([C@@H](C)C(=O)O)O2)O[C@]2(O[C@](C)([C@H]3CC[C@@](C)([C@@H]4O[C@@H]([C@H]5O[C@](C)(O)[C@H](C)C[C@@H]5C)C[C@@H]4C)O3)C[C@H]2C)[C@@H]1C
inactive: [5] | [12] | [13] | [15] | [16] | [17]
active: [1] 5.3 µM | [2] 0.0372 µM | [3] 9.41 µM | [4] 0.296 µM | [7] 5.9 µM | [8] 0.0935 µM | [9] 14.8 µM | [19] 3.71 µM | [20] 18.6 µM | [14] 0.484 µM

CC1C(=O)C23CCC1C[C@]21O[C@@H]2C(C)(C)C=CC(=O)[C@@]23COC1=O (stereo not given in full)
not listed: [16]
inactive: all other assays above

C=C1[C@H]2CC[C@@]3(C=CC(=O)[C@@](C)(CCC(=O)Nc4c(O)ccc(C(=O)O)c4O)C3C2)[C@H]1O (stereo not given in full)
not listed: [8]
inactive: all other assays above

C[C@@]12CCC[C@@](C)(C(=O)O)[C@H]1C[C@@H](O)[C@]13C[C@H]4C[C@H](O[C@@]4(C)C1)[C@@H]23
inactive: all assays above

C=C1C[C@@]23C=CC(=O)[C@@](C)(CCC(=O)Nc4c(O)ccc(C(=O)O)c4O)C2C[C@@H]1C(O)C3 (stereo not given in full)
not listed: [6] | [17]
inactive: all other assays above

C/C1=C\CC(=O)/C=C/C=C\c2csc(n2)[C@@H](C)NC(=O)C[C@@](S)([C@@H](C)C(=O)O)CC1
not listed: [6] | [12] | [16] | [17]
inactive: all other assays above

CC[C@H](C)[C@H](NC(=O)C(Cc1ccc(O)cc1)NC(=O)C(Cc1c[nH]c2ccccc12)NC(=O)[C@H](C)N)C(=O)N1C(C(=O)NC(Cc2ccc(O)cc2)C(=O)O)CC2(c3ccc(O)cc3)c3ccccc3NC12 (stereo not given in full) (H-A[ξW][ξY]I[X4][ξY]-OH)
not listed: [17]
inactive: all other assays above

COc1cc(O)c2c3c(c(O)cc(C)c13)C(=O)OC2
active: [20] 18.6 µM | [17] 21.5 µM
not listed: [6] | [16]
inactive: all other assays above

O=Cc1ccc2n1C[C@@]1(C[C@H](O)[C@@H](CO)O1)OC2
not listed: [20]
inactive: all other assays above

C=C1C[C@@]23C=CC(=O)[C@@](C)(CCC(=O)Nc4c(O)ccc(C(=O)O)c4O)C2C[C@@H]1CC3 (stereo not given in full)
not listed: [18]
inactive: all other assays above

CC(=O)O[C@H]1CC[C@@]2(C)C(CC[C@]3(C)C2CC=C2C4CC(C)(C)CC[C@]4(C)CC[C@]23C)C1(C)C (stereo not given in full)
not listed: [20]
inactive: all other assays above

CS/C=C/C(N)=O
inactive: all assays above

Cc1cc(O)cc2oc(C[C@H](C)O)cc(=O)c12
active: [8] 1.48 µM
inactive: all other assays above

CCCCCCCC(=O)N[C@@H](CC(C)C)C(=O)N[C@H](C=O)CCC(=O)O (Octanoyl-Leu-Glu-aldehyde)
inactive: all assays above

O=C(O)CC1OCc2c(O)cccc21 (stereo not given)
not listed: [14]
inactive: all other assays above

COc1cc(/C=C2/C(=O)N(c3ccc(O)cc3C(=O)O)[C@H](c3ccc(O)c(OC)c3)C2C(=O)Nc2ccc(O)cc2C(=O)O)ccc1O (stereo not given in full)
not listed: [17]
inactive: all other assays above

C[C@@H]1O[C@H](c2c(O)cc(O)c3c(=O)cc(-c4ccc(O)cc4)oc23)[C@H](O)[C@H](O)[C@H]1O
inactive: all assays above

C[C@@]12C[C@@H](C[C@H]3C(=O)O[C@@H](c4ccoc4)[C@H](OC(=O)c4ccccc4)[C@@H]31)OC2=O
inactive: all assays above

C/C=C/C=C/C1(O)C2C=C3C(=O)CC45C(=O)C(O)=C(C)C(=O)C4C1C1(C(=O)C(O)=C(C)C(=O)C351)C2C (stereo not given)
not listed: [17]
inactive: all other assays above

O=C(O)[C@@]12CO[C@@]3(O)C4CCN(CC[C@H]31)[C@H]4c1c2[nH]c2ccccc12
inactive: all assays above

O=C(O)Cc1c[nH]c2ccccc12
inactive: all assays above
